Results: PubChem BioAssay (Tox21)
The source made the active and inactive calls. Calls follow the shape of the full dose curve.

The molecules below were run against Gonadotropin-releasing hormone receptor (Homo sapiens) (UniProt P30968) (assay: Human gonadotropin-releasing hormone receptor (GnRHR) small molecule agonists, calcium flux assay in GnRHR-HEK293 cells (AID 1920063; also: nearly all actives have a fitted effect of over 35% in size)). Conditions: calcium flux fluorescence, agonist mode; series mostly up to 57.6 µM; activity change: at the top concentration.
Sequence of Gonadotropin-releasing hormone receptor (Homo sapiens) (P30968 whole entry, looked up): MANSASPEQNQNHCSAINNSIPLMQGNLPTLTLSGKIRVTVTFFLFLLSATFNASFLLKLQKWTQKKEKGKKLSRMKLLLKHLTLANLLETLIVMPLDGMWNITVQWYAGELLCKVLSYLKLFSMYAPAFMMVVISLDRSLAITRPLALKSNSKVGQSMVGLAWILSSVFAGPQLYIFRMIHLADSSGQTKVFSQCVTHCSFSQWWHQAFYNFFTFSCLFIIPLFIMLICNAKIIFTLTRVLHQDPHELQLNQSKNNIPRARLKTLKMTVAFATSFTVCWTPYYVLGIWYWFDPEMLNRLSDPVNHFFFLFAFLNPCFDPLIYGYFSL
Excerpt: National Center for Advancing Translational Sciences [NCATS]
Division of Preclinical Innovation [DPI]
U.S. Environmental Protection Agency [EPA]
National Institutes of Environmental Health Sciences [NIEHS]
National Toxicology Program [NTP]
U.S. Food and Drug Administration [FDA]
Gonadotropin-releasing hormone receptor (GnRHR) is a G-protein-coupled receptor (GPCR) and acts (through phospholipase C) to increase intracellular inositol trisphosphate and then release intracellular calcium stores. Cell-based GnRHR-Hek293 calcium influx assay is using HEK293 cells that have been genetically engineered to express the human GnRHR, which activity can be measured by calcium signaling. A compound/drug can activate (agonist) GnRHR that can be monitored by levels of intracellular calcium.
GnRHR-HEK293 cells developed by Codex Corp contain human GnRHR reporter gene, which was stably integrated into HEK 293 cells. The compound activation can be detected by fluorescence intensity via calcium flux assay. This cell line has been used to screen the Tox21 10K compound library to identify GnRHR agonists.
GnRHR-Hek293 cells were dispensed at 1500cells/4uL/well in 1536-well black wall/clear bottom plates using a multidrop dispenser. After the assay plates were incubated at a 37 C/5% CO2 incubator for 18 hours, 4 uL of Calcium Dye Solution was added to each well. The plates were incubated at 37 C for 1 hour. For agonist mode, 23 nL of compounds dissolved in DMSO, positive controls or DMSO only was transferred to the assay plate by a pin tool station. The fluorescence intensity in the plates was measured using FDSS 7000EX kinetic plate reader with a filter set of Ex/Em=480/540 for 3 min at 1 sec intervals. Each test compound was measured at 15 concentrations and in triplicates.
% is scaled to controls: 0 for no effect and ±100 for the full control effect.

| Compound | activity change | Potency |
| --- | --- | --- |
| NC1=NCC2c3ccccc3Cc3ccccc3N12 (stereo not given) | -1.18% [at 26.4 µM, stronger effect = higher value] (inactive) |  |
| CCCCCCCCCCCCCCCCC(C(=O)O)C(O)(CC(=O)O)C(=O)O (stereo not given) | 1.09% [at 26.4 µM, stronger effect = higher value] (inactive) |  |
| CCC(C)OC(=O)N1CCCCC1CCO (stereo not given) | -0.0956% (inactive) |  |
| CC(CCc1ccc2c(c1)OCO2)NN (stereo not given) | -0.896% [at 26.4 µM, stronger effect = higher value] (inactive) |  |
| NC(=O)n1c(O)c(C(=O)c2cccs2)c2cc(Cl)ccc21 | 6.24% [at 26.4 µM, stronger effect = higher value] (inactive) |  |
| c1ccc2c(c1)CCCC2C1=NCCN1 (stereo not given) | 2.27% [at 26.4 µM, stronger effect = higher value] (inactive) |  |
| CCCc1ccc(OCC(=O)N2CCN(C(=O)COc3ccc(CCC)cc3OC)CC2)c(OC)c1 | -1.84% [at 26.4 µM, stronger effect = higher value] (inactive) |  |
| Nc1ccc(C(=O)Nc2ccccc2N)cc1 | -0.113% [at 26.4 µM, stronger effect = higher value] (inactive) |  |
| O=C(O)CO | 1.83% (inactive) |  |
| CCC(=O)/C=C/c1ccc(OC)cc1 | 0.886% (inactive) |  |
| O=C(Nc1ccccc1)c1cc(Cl)ccc1O | 15.6% (inactive) |  |
| CN1CCC[C@@H]1c1cccnc1 | 0.352% [at 26.4 µM, stronger effect = higher value] (inactive) |  |
| O=C(Nc1ncc([N+](=O)[O-])s1)c1cccs1 | 14.9% [at 26.4 µM, stronger effect = higher value] (inactive) |  |
| Cc1cc2c(cc1C(F)(F)F)N(C(=O)Nc1ccc(Oc3cccnc3C)nc1)CC2 | 3.96% (inactive) |  |
| CC1(C)CC(=O)CC(C)(C)N1 | 0.123% (inactive) |  |
| C=CC(=O)[O-].C=CC(=O)[O-].[Zn+2] | 0.165% (inactive) |  |
| N=C1N=C(N)c2cc3ccccc3cc21 | 3.43% (inactive) |  |
| O=C(O)c1cc(C(=O)O)cc(C(=O)O)c1 | -1.76% (inactive) |  |
| CCCC(C)CC (stereo not given) | 0.409% (inactive) |  |
| CCCCOC(=O)c1ccccc1C(=O)OCC(CC)CCCC (stereo not given) | 1.04% (inactive) |  |

| Compound | activity change | Potency |
| --- | --- | --- |
| CCOC(=O)Nc1ccc2c(c1)N(C(=O)CCN1CCOCC1)c1ccccc1S2 | 1.51% [at 26.4 µM, stronger effect = higher value] (inactive) |  |
| COc1ccc(OC(F)(F)F)cc1CN[C@H]1CCCN[C@H]1c1ccccc1 | 19.3% (inactive) |  |
| O=C(CCCN1CCC(O)(c2ccc(Cl)cc2)CC1)c1ccc(F)cc1 |  | inactive |
| Oc1ccc2c(c1)Cc1ccccc1-2 | -2.43% (inactive) |  |
| Brc1ccccc1-c1ccccc1 | 5.89% (inactive) |  |
| O=C(O)[C@H](O)c1ccccc1 | 0.0276% [at 26.4 µM, stronger effect = higher value] (inactive) |  |
| CCCCC(CC)CNCC(CC)CCCC (stereo not given) | 1.65% (inactive) |  |
| Oc1c(I)cc(Cl)c2cccnc12 |  | inactive |
| O=C(O)CCCl | 2.41% (inactive) |  |
| O=C1c2ccccc2C(=O)c2c(O)c(O)cc(O)c21 | 7.46% (inactive) |  |
| O=C(O)c1ccc(-n2nc(-c3ccccc3O)nc2-c2ccccc2O)cc1 | -0.241% [at 26.4 µM, stronger effect = higher value] (inactive) |  |
| COC(=O)C1=C(C)NC(COC(N)=O)=C(C(=O)OC(C)C)C1c1cccc(Cl)c1Cl (stereo not given) | -1.32% [at 26.4 µM, stronger effect = higher value] (inactive) |  |
| CCCCCC/C=C/C=O | 0.287% (inactive) |  |
| CCn1nc(C)c2c1C(=O)NCC(c1ccc(O)cc1)=N2 | 1.17% (inactive) |  |
| C=CC(C)=CCC=C(C)C | -0.822% (inactive) |  |
| COC(C)(C)CC(C)=O | -0.982% (inactive) |  |
| C[C@@H](Oc1ccc(CNC(=O)c2cccnc2Oc2ccc3c(c2)OCO3)c(F)c1)C(=O)O | -0.0711% (inactive) |  |
| Nc1nc(N)c2nc(CNc3ccc(C(=O)N[C@@H](CCC(=O)O)C(=O)O)cc3)cnc2n1 | -0.296% (inactive) |  |
| CCOc1ccc2nc3cc(N)ccc3c(N)c2c1 | 0.213% [at 26.4 µM, stronger effect = higher value] (inactive) |  |
| Cc1nc2c([nH]1)c(=O)n(C)c(=O)n2Cc1ccco1 | -0.541% [at 26.4 µM, stronger effect = higher value] (inactive) |  |
